Reference: PubChem BioAssay
Active and inactive are the calls of the source. Unless noted, the rule behind the calls is not given here.

What was measured:
[1] = compound effects on lung adenocarcinoma cell viability – A549, calcein-AM fluorescence, 48 h, basal, profiling panel (AID 1162); conditions: higher = more signal; note: test concentration not given here
[2] = compound effects on differentiated 3T3-L1 adipocyte viability – cell-based, 3T3-L1 adipocytes, calcein-AM fluorescence, 48 h, basal, profiling panel (AID 1163); conditions: 3T3-L1 adipocytes viability, higher = more signal; note: test concentration not given here
[3] = compound effects on hepatocellular carcinoma cell viability – HepG2, calcein-AM fluorescence, 48 h, basal, profiling panel (AID 1164); conditions: higher = more signal; note: test concentration not given here
[4] = compound effects on multiple myeloma cell viability – MM1S, calcein-AM fluorescence, 48 h, basal, profiling panel (AID 1165); conditions: higher = more signal; note: test concentration not given here
[5] = calcein-AM signal in unstimulated myeloma cells – cell-based, calcein-AM fluorescence, 48 h, PK04 Diversity Set, profiling panel (AID 1166); conditions: RPMI8226 myeloma viability, higher = more signal;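 note: cells grown under basal conditions without added stimulus; test concentration not given here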
[6] = JC-1 mitochondrial signal, unstimulated HepG2 cells – cell-based, JC-1 fluorescence, 24 h, 100 nL compound, profiling panel (AID 1167); conditions: HepG2 mitochondrial potential, higher = more signal; note: test concentration not given here
[7] = JC-1 mitochondrial signal, unstimulated adipocytes – cell-based, JC-1 fluorescence, 3T3-L1 adipocytes, 24 h, 100 nL compound, profiling panel (AID 1168); conditions: JC-1 mitochondrial fluorescence, higher = more signal, called active from +8 up or from −8 down; note: test concentration not given here
[8] = JC-1 mitochondrial signal, unstimulated myeloma cells – cell-based, JC-1 fluorescence, RPMI8226, 24 h, 100 nL compound, profiling panel (AID 1169); conditions: JC-1 mitochondrial potential fluorescence, higher = more signal; note: test concentration not given here
[9] = JC-1 mitochondrial signal, unstimulated MM1S myeloma – cell-based, JC-1 fluorescence, 24 h, 100 nL compound, profiling panel (AID 1170); conditions: MM1S mitochondrial potential, higher = more signal; note: test concentration not given here
[10] = resazurin metabolic signal in A549 cells – cell-based, resazurin fluorescence, 24 h, PK04 Diversity Set, profiling panel (AID 1171); conditions: A549 viability, higher = more signal, called active from +8 up or from −8 down; note: test concentration not given here
[11] = resazurin metabolic signal in HepG2 cells – cell-based, resazurin fluorescence, 24 h, PK04 Diversity Set, profiling panel (AID 1172); conditions: HepG2 viability, higher = more signal; note: test concentration not given here
[12] = budding yeast growth changes without added modifier – OD600, strain BY4716, 24 h, basal condition, primary screen (AID 1173); conditions: S. cerevisiae BY4716 growth, OD600, 24 h; higher = more signal, called active from +8 up or from −8 down
[13] = viability profiling in MM1S myeloma cells – cell-based, resazurin fluorescence, basal, 24 h, PK04 Diversity Set, profiling panel (AID 1174); conditions: higher = more signal, called active from +8 up or from −8 down; note: test concentration not given here
[14] = biological target: Dihydroorotate dehydrogenase (quinone), mitochondrial (Plasmodium falciparum (isolate 3D7)) (UniProt Q08210); test: inhibition of P. falciparum DHODH – biochemical, C-terminal His tag, absorbance 600 nm, primary screen (AID 1175); conditions: PfDHODH enzyme, DCIP absorbance 600 nm; higher = more signal, called active from +8 up or from −8 down;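 note: recombinant parasite enzyme with a five histidine tag at its C terminus; test concentration not given here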
[15] = inhibition of PAO1 biofilm formation – strain PAO1, LB-PBS medium, absorbance 600 nm, primary screen (AID 1176); note: test concentration not given here; conditions: P. aeruginosa PAO1 growth/biofilm, A600, 12 h; higher = more signal
[16] = growth modulation of vineyard yeast isolate – strain RM11-1a, OD600, basal, 24 h, primary screen (AID 1177);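 note: cultures grown under basal conditions with no added stressor; test concentration not given here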; conditions: S. cerevisiae RM11-1a growth, OD600, 24 h; higher = more signal, called active from +8 up or from −8 down
[17] = growth of efflux-deficient E. coli DRC39 – strain DRC39, OD650, 24 h, E. coli filamentation inducers, primary screen (AID 1178);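 note: growth measured as culture turbidity by optical density at 650 nm; test concentration not given here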; conditions: E. coli DRC39 acrAB, higher = more signal, called active from +8 up or from −8 down
[18] = growth of efflux-deficient E. coli DRC39 – strain DRC39, OD650, 48 h, E. coli filamentation inducers, primary screen (AID 1179);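 note: screen aims at cell division blockers that make cells filament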; conditions: E. coli DRC39 delta-acrAB growth, higher = more signal, called active from +8 up or from −8 down
[19] = viability profiling in RPMI8226 myeloma cells – cell-based, resazurin fluorescence, basal, 24 h, PK04 Diversity Set, profiling panel (AID 1180); conditions: higher = more signal;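 note: RPMI8826 multiple myeloma cell line at 5000 cells per well; test concentration not given here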
[20] = biological target: E3 ubiquitin-protein ligase XIAP (Homo sapiens) (UniProt P98170); test: small molecules binding XIAP protein – biophysical, small-molecule microarray, fluorescence 635 nm, primary screen (AID 1181); conditions: higher = more signal;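 note: score merges 667 nm emission and signal to noise over triplicate slides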
Sequence of E3 ubiquitin-protein ligase XIAP (Homo sapiens) (P98170 whole entry, looked up): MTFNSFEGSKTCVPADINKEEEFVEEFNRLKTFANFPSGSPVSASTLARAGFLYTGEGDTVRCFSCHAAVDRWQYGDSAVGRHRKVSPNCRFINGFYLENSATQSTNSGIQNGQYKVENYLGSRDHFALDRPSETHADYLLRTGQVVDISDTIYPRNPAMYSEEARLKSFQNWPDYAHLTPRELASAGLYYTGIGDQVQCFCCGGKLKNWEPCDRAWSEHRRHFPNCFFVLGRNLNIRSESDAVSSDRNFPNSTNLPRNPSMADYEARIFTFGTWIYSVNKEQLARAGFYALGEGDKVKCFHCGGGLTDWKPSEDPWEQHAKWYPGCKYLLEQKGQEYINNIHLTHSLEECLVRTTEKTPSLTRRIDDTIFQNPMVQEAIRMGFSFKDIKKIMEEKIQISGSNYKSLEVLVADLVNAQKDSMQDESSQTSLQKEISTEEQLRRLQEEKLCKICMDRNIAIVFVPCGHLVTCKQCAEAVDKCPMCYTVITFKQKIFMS

Sequence of Dihydroorotate dehydrogenase (quinone), mitochondrial (Plasmodium falciparum (isolate 3D7)) (Q08210 whole entry, looked up): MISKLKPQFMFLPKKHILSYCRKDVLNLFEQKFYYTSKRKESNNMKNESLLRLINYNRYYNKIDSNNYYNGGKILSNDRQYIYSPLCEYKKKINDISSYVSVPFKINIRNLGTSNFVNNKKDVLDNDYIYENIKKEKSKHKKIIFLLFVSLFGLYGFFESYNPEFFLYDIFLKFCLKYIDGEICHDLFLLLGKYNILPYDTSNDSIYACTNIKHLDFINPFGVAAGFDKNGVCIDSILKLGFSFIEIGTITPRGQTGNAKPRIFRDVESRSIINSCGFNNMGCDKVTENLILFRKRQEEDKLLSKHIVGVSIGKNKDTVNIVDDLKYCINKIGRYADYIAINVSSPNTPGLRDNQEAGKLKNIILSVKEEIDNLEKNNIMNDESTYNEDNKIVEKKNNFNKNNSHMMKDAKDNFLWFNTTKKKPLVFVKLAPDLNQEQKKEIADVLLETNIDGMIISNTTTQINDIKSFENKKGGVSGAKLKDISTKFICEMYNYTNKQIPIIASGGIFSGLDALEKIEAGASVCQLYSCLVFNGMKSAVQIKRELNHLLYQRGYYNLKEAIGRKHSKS

Row | Compound | z-score [1] | z-score [2] | z-score [3] | z-score [4] | z-score [5] | z-score [6] | z-score [7] | z-score [8] | z-score [9] | z-score [10] | z-score [11] | z-score [12] | z-score [13] | composite z-score [14] | z-score [15] | z-score [16] | z-score [17] | z-score [18] | z-score [19] | composite z-score [20]
1 | C=C(CCCC)/C(=C/C[C@H](OC(C)=O)c1ccc(CO)o1)c1cnc2ccccc2c1 | 0.0278 | -0.229 | 0.311 | -2.01 | -0.889 | -1.04 | -0.779 (inactive) | -0.143 | -0.238 | 0.398 (inactive) | -0.0826 | -0.143 (inactive) | -0.735 (inactive) | -6.03 (inactive) | 1.58 (inactive) | 1.66 (inactive) | 0.18 (inactive) | 0.284 (inactive) | 0.137 | 0.0426
2 | [N-]=[N+]=Nc1ccccc1C[C@]1(C(=O)NCCN2CCOCC2)N=C(c2ccc(OCCCO)cc2)O[C@H]1c1ccccc1 | -0.0454 | 0.0937 | -0.256 | -0.0793 | -0.26 | 0.771 | 0.00214 (inactive) | -0.309 | -0.777 | 1.24 (inactive) | 0.224 | -3.1 (inactive) | -0.359 (inactive) | -0.0351 (inactive) | 0.565 (inactive) | -0.52 (inactive) | 0.148 (inactive) | -0.338 (inactive) | -0.554 | 0.0679
3 | COC(=O)[C@@]1(Cc2ccc(OC)cc2)[C@H]2c3cc(C(=O)N4CCCC4)n(Cc4cc(F)cc5c4OCOC5)c3C[C@H]2CN1C(=O)c1ccccc1 | -1.67 | -0.151 | -0.675 | -3.31 | -3.81 | 0.912 | -0.562 (inactive) | -0.753 | -2.72 | -1.5 (inactive) | -1.47 | 0.433 (inactive) | -5.86 (inactive) | -0.607 (inactive) | 0.687 (inactive) | -0.334 (inactive) | -1.32 (inactive) | -1.24 (inactive) | -3.53 | 0.389
4 | COC(=O)[C@@]1(Cc2ccccc2)[C@H]2c3cc(C(=O)N(C)C)n(Cc4cc(C)n(C)n4)c3C[C@H]2CN1C(=O)c1ccccc1 | -0.997 | 0.461 | 0.0271 | -0.47 | -0.965 | 1.17 | -1.24 (inactive) | -0.0807 | 0.0916 | -0.236 (inactive) | -1.03 | 0.289 (inactive) | -0.99 (inactive) | -0.857 (inactive) | 0.687 (inactive) | -0.211 (inactive) | -1.12 (inactive) | -0.944 (inactive) | -0.566 | 0.0737
5 | O=C/C=C/c1ccc(Cl)cc1 | 1.04 | -0.0776 | 0.265 | -3.17 | 0.45 | 1.32 | -0.34 (inactive) | -0.762 | -1.25 | -0.835 (inactive) | -0.831 | -18 (active) | -0.832 (inactive) | -1.96 (inactive) | 0.475 (inactive) | -4.94 (inactive) | 0.3 (inactive) | 0.782 (inactive) | -0.81 | -0.134
6 | COc1ccc(C#Cc2ccc3c(c2)[C@]2(C(=O)N3)[C@H](c3ccc(O)cc3)N3[C@H](c4ccccc4)[C@H](c4ccccc4)OC(=O)[C@H]3[C@@H]2C(=O)N2CCCCCCC2)cc1 | 0.334 | 1.01 | 0.629 | -0.0384 | -0.208 | 0.269 | 3.48 (inactive) | -0.538 | 0.366 | -0.531 (inactive) | -0.527 | -1.15 (inactive) | 0.0901 (inactive) | -1.4 (inactive) | 1.44 (inactive) | -0.404 (inactive) | -0.525 (inactive) | -0.469 (inactive) | 0.326 | 0.536
7 | CC(C)c1ccc(NN2C(C(O)c3ccc(N(C)C)cc3)C=CC3C(=O)N(c4ccccc4)C(=O)C32)cc1 (stereo not given) | 1.1 | -1.62 | 0.974 | -0.36 | -0.368 | -0.337 | -1.22 (inactive) | 0.149 | -0.811 | -0.0686 (inactive) | 0.0387 | 0.254 (inactive) | -0.683 (inactive) | 0.421 (inactive) | 0.53 (inactive) | 0.25 (inactive) | -0.172 (inactive) | 0.766 (inactive) | 0.203 | 0.391
8 | COc1cc(CO)ccc1OC(C)=O | 0.653 | 0.584 | 1.04 | 1.12 | 1.19 | 0.302 | 0.791 (inactive) | 0.41 | 0.433 | -1.08 (inactive) | -0.386 | -0.277 (inactive) | -0.779 (inactive) | -1.75 (inactive) | -0.248 (inactive) | -1.18 (inactive) | 0.35 (inactive) | 0.915 (inactive) | -0.927 | -0.17
9 | C=CCC(OC(C)=O)[C@@H]1[C@@H](N(Cc2cc3ccccc3o2)C(=O)c2ccc(C)cc2)c2cc(OCCCO)ccc2N1C(=O)c1ccc2ccccc2c1 (stereo not given in full) | 1.37 | 0.595 | 1.89 | 1.14 | 0.671 | 2.27 | -0.409 (inactive) | 0.33 | 0.748 | 1.43 (inactive) | 0.792 | -0.195 (inactive) | 0.951 (inactive) | -0.375 (inactive) | -0.583 (inactive) | 0.0749 (inactive) | 0.786 (inactive) | 1.02 (inactive) | 1.72 | 0.0015
